# Data: article PMC11995724, “Antibiotic target discovery by integrated phenotypic and activity-based profiling of electrophilic fragments” (Cell chemical biology, 2025)
# Among all 3,200 compounds or so, about 75 (2%) showed an effect of 50% or more. The full list was thinned out, with strong results kept by preference.
# Test system: T1, S. aureus MSSA476
# T1 construct: MSSA476
# Parameters: species or system S. aureus MSSA476 (TSB) or V. cholerae SAD30 (LB); 384-well bacterial growth screen at 25 uM, OD600 relative to DMSO control
# Details: relative growth, OD600, TSB; 25 µM; inhibitor
row,SMILES,% of control remaining [%]
1,"COc1ccc(-c2csc(NC(=O)CCl)n2)cc1 [4-N06, 2-chloro-N-[4-(4-methoxyphenyl)-1,3-thiazol-2-yl]acetamide]",111.291
2,"O=C(CCl)NCCS(=O)(=O)N1CCc2ccccc21 [6-H04, 2-chloro-N-[2-(2,3-dihydro-1H-indole-1-sulfonyl)ethyl]acetamide]",86.0488
3,"NS(=O)(=O)c1ccc(CNC(=O)CCl)cc1 [4-P12, 2-chloro-N-[(4-sulfamoylphenyl)methyl]acetamide]",97.1891
4,"CC1CSc2ccccc2N(C(=O)CCl)C1 (stereo not drawn) [5-H07, 2-chloro-1-(3-methyl-2,3,4,5-tetrahydro-1,5-benzothiazepin-5-yl)ethan-1-one]",104.554
5,"CC(C)CNC(=O)c1ccccc1NC(=O)CCl [4-E04, 2-(2-chloroacetamido)-N-(2-methylpropyl)benzamide]",88.4231
6,"N#Cc1ccc(C(=O)CCl)cc1 [10-F10, 4-(2-chloroacetyl)benzonitrile]",52.5
7,"Cc1cc(C(=O)CCl)c(C)n1-c1ccccc1 [10-L20, 2-chloro-1-(2,5-dimethyl-1-phenyl-1H-pyrrol-3-yl)ethan-1-one]",127.188
8,"C=CC(=O)Nc1cc(NC(=O)c2ccc([N+](=O)[O-])o2)ccc1F [3-J04, N-[4-fluoro-3-(prop-2-enamido)phenyl]-5-nitrofuran-2-carboxamide]",-4.528
9,"C=CC(=O)Nc1ccc(S(C)(=O)=O)cc1OCC [2-C08, N-(2-ethoxy-4-methanesulfonylphenyl)prop-2-enamide]",116.275
10,"CS(=O)(=O)N1CCCc2cc(C(=O)CCl)ccc21 [10-H19, 2-chloro-1-(1-methanesulfonyl-1,2,3,4-tetrahydroquinolin-6-yl)ethan-1-one]",1.5625
11,"Cc1cc(C)cc(-n2c(C)cc(C(=O)CCl)c2C)c1 [10-E04, 2-chloro-1-[1-(3,5-dimethylphenyl)-2,5-dimethyl-1H-pyrrol-3-yl]ethan-1-one]",128.438
12,"CCC(=O)N1CCc2cc(C(=O)CCl)ccc21 [10-C22, 1-[5-(2-chloroacetyl)-2,3-dihydro-1H-indol-1-yl]propan-1-one]",125.938
13,"CCCn1c(N)c(C(=O)CCl)c(=O)n(C)c1=O [10-H12, 6-amino-5-(2-chloroacetyl)-3-methyl-1-propyl-1,2,3,4-tetrahydropyrimidine-2,4-dione]",92.8125
14,"Cc1cc(C(=O)CCl)c(F)cc1F [10-O03, 2-chloro-1-(2,4-difluoro-5-methylphenyl)ethan-1-one]",143.438
15,"Cc1ccc(C2CC(c3cccs3)=NN2C(=O)CCl)cc1 (stereo not drawn) [4-I22, 2-chloro-1-[5-(4-methylphenyl)-3-(thiophen-2-yl)-4,5-dihydro-1H-pyrazol-1-yl]ethan-1-one]",118.533
16,"CC(Cl)C(=O)Nc1sc(-c2ccccc2)cc1C(N)=O (stereo not drawn) [4-H13, 2-(2-chloropropanamido)-5-phenylthiophene-3-carboxamide]",58.3135
17,"O=C(CCl)N1N=C(c2cccs2)CC1c1cccc(O)c1 (stereo not drawn) [6-L04, 2-chloro-1-[5-(3-hydroxyphenyl)-3-(thiophen-2-yl)-4,5-dihydro-1H-pyrazol-1-yl]ethan-1-one]",3.7561
18,"Cc1cc(C)n(CCCNC(=O)C(C)Cl)n1 (stereo not drawn) [7-O19, 2-chloro-N-[3-(3,5-dimethyl-1H-pyrazol-1-yl)propyl]propanamide]",98.2732
19,"O=C(CCl)Cc1cccc(Cl)c1 [10-E17, 1-chloro-3-(3-chlorophenyl)propan-2-one]",119.375
20,"O=C1CCc2cc(C(=O)CCl)ccc2N1 [10-M03, 6-(2-chloroacetyl)-1,2,3,4-tetrahydroquinolin-2-one]",83.125
21,"O=C(CCl)c1ccc(NC(=O)c2ccccc2)cc1 [10-B06, N-[4-(2-chloroacetyl)phenyl]benzamide]",0
22,"Cn1ccnc1C(=O)CCl [10-C15, 2-chloro-1-(1-methyl-1H-imidazol-2-yl)ethan-1-one]",93.75
23,"CC(Cl)C(=O)N1CCNC(=O)C1Cc1nc2ccccc2o1 (stereo not drawn) [6-P03, 3-[(1,3-benzoxazol-2-yl)methyl]-4-(2-chloropropanoyl)piperazin-2-one]",97.3171
24,"COc1ccc(N2C(=O)C=CC2=O)c(OC)c1 [10-J15, 1-(2,4-dimethoxyphenyl)-2,5-dihydro-1H-pyrrole-2,5-dione]",121.875
25,"CCOc1ccc(C(=O)C(C)Cl)cc1 (stereo not drawn) [10-G06, 2-chloro-1-(4-ethoxyphenyl)propan-1-one]",80.3125
26,"N#CC(=Cc1ccc(C(F)(F)F)cc1)C(=O)Nc1ccccc1 [9-I04, 2-cyano-N-phenyl-3-[4-(trifluoromethyl)phenyl]prop-2-enamide]",99.7753
27,"Cn1c(-c2ccccc2)c(C(=O)CCl)c2ccccc21 [10-N04, 2-chloro-1-(1-methyl-2-phenyl-1H-indol-3-yl)ethan-1-one]",49.0625
28,"CCOc1ccc(-n2c(C)cc(C(=O)CCl)c2C)cc1 [10-K08, 2-chloro-1-[1-(4-ethoxyphenyl)-2,5-dimethyl-1H-pyrrol-3-yl]ethan-1-one]",38.75
29,"CCOc1ccc(C=C(C#N)C(=O)Nc2cccc3ncccc23)cc1 [8-A07, 2-cyano-3-(4-ethoxyphenyl)-N-(quinolin-5-yl)prop-2-enamide]",131.452
30,"C=CC(=O)NCc1oc(CC)nc1C [3-P15, N-[(2-ethyl-4-methyl-1,3-oxazol-5-yl)methyl]prop-2-enamide]",86.7218
